LDHA inh: inhibitors of human lactate dehydrogenase A; P00338; 0.15% of 480,000 active; purified LDHA, NADH/diaphorase-resazurin fluorescence; active compounds read low; activity change, % (values are at about 110 or 230 µM); AID 1347041; in the data active = activity change below about -30%; inconclusive = mostly about -25% to -30%;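 also: plate controls were DMSO wells for no effect and wells without enzyme for full effect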
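Remaining NADH was detected by diaphorase (0.133 mg/mL) converting 37 µM resazurin to fluorescent resorufin, read at 0 and 20 minutes. The preceding 5-minute room-temperature reaction used 2 nM LDHA, 0.2 mM sodium pyruvate and 0.06 mM NADH at pH 7.4.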
IDH1 R132H inh: inhibitors of human mutant IDH1 R132H. O75874. IDH1-R132H enzyme, NADPH consumption, diaphorase/resazurin fluorescence. Potency, µM (series often up to 76.6 µM), for inactives: top-dose activity change, negative = inhibition, usual class: inhibitors. 0.093% of 390,000 active. AID 602179; active = well fitted inhibition curve with a large enough effect; inconclusive = small, poorly fitted or top-dose-only effect; inactive = no such curve, though single readings can be large or run the other way; also: potency is read from the fitted curve at half-maximal effect; % is scaled to controls: 0 for no effect and ±100 for the full control effect; nearly all actives have a fitted effect of over 65% in size
Target sequence (O75874 whole entry R132H, stated change not applied): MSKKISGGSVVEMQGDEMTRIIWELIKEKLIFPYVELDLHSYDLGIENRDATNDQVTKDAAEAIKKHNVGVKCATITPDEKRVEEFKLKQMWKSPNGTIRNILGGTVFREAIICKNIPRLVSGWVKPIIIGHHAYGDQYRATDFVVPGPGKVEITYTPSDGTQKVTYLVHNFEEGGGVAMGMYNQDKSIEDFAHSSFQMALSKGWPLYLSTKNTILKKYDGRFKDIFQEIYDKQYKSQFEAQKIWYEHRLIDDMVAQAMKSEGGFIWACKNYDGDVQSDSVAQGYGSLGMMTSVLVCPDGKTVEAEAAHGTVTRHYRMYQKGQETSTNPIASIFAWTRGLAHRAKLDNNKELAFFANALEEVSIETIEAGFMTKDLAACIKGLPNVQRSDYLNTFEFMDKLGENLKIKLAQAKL
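IDH1-R132H (0.5 ug/mL dispensed) in pH 7.5 Tris buffer was preincubated 30 min with compound, then given a substrate mix of 0.016 mM NADPH and 2 mM alpha-KG for 80 min at room temperature; remaining NADPH was read by diaphorase/resazurin fluorescence.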
Akt phos inh: inhibitors of Akt phosphorylation; Neuro2A IGF-stimulated pAkt S473 HTRF, 20 min; active compounds read low; AID 651550; 0.32% of 360,000 active; activity change, % for hits at 50 µM; in the data active = activity change below about -80%; inconclusive = mostly about -51% to -80%; also: % is scaled to controls: 0 for no effect and ±100 for the full control effect
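Neuro2A cells (4,500/well, DMEM with 0.5% FBS) were treated with compound at a single 50 µM final concentration, stimulated with 6 nM IGF for 20 min at 37 °C, and lysed. Phospho-Akt Ser473 was read by HTRF as 665/615 ratio ×10^4.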
MLL CXXC-DNA inh: blocks binding of human MLL CXXC domain to DNA; Q03164; MLL-CXXC / FITC-HOXA9 DNA fluorescence polarization; Potency, µM (titrated, usually from 115 µM), inactives show top-dose activity change, negative = inhibition, usual class: inhibitors; 0.037% of 290,000 active; AID 2662; active = well fitted inhibition curve with a large enough effect in the polarisation, with a control signal flat, not every such curve was filed as active; inconclusive = small, poorly fitted or top-dose-only effect, or effect the other way, or a change in a side signal; inactive = no such curve, though single readings can be large or run the other way; the % refers to the polarisation; also: potency is read from the fitted curve at half-maximal effect
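Purified MLL-CXXC (added from a 7 uM solution) was preincubated 5 min at ambient with pinned compounds in 50 mM Tris-HCl pH 7.5, 50 mM NaCl, 1 mM DTT, 0.05% BSA. Fluorescein-labeled HOX-A9 DNA (50 nM solution) followed, 30 min, then polarization read.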
Menin MLL FP TR: inhibitors of human menin-MLL interaction, mutant MLL peptide. O00255. Potency, µM (series often up to 61.6 µM), without a hit: top-dose FP activity change, negative = inhibition, actives largely listed as inhibitors. Menin + Texas Red MLL mutant peptide, fluorescence polarization. 0.23% of 270,000 active; active = well fitted inhibition curve with a large enough effect in the polarisation, with a control signal flat, not every such curve was filed as active; inconclusive = small, poorly fitted or top-dose-only effect, or effect the other way, or a change in a side signal; inactive = no such curve, though single readings can be large or run the other way; the % refers to the polarisation; also: potency is read from the fitted curve at half-maximal effect; % of control where 0% means no effect
Menin-MLL FL inh: displaces fluorescein MLL peptide from human menin; Fluorescence polarization, fluorescein-MLL peptide displacement from menin; FP activity change, % at 61.4 µM; 290,000 tested, under 10 active; AID 1766; active = well fitted curve in the direction sought with a large enough effect in the polarisation, not every such curve was filed as active; inconclusive = small, poorly fitted or top-dose-only effect, or effect the other way, or a change in a side signal; inactive = no such curve, though single readings can be large or run the other way; the % refers to the polarisation; also: % of control where 0% means no effect
Numbers without * were called inactive. Only some compounds are listed: those with a hit (about 0.54% of all), similar ones and a draw of the others.

`O=C(c1cccnc1)N1CCN(Cc2cccc(Br)c2)CC1` gave LDHA inh -19.6, IDH1 R132H inh 8.0%, Akt phos inh inactive, MLL CXXC-DNA inh -5.2%, Menin MLL FP TR -14.4% and Menin-MLL FL inh 1.1.
Fc1cccc(-n2nnnc2SCc2cc(Cl)c3c(c2)OCCCO3)c1 was read as LDHA inh -9.4.
For COc1ccccc1N1CCN(c2nc3ccccc3nc2C(C#N)C(=O)OC(C)C)CC1 (configuration not stated) the results were LDHA inh 5.2, IDH1 R132H inh 7.0%, Akt phos inh -97.2%*, MLL CXXC-DNA inh 13.1%, Menin MLL FP TR -29.9% and Menin-MLL FL inh 3.3.
O=C(CSc1nc(-c2cccs2)nc2ccccc12)N1CCCCC1 was read as LDHA inh 3.9.
For COc1ccc(N2C(=O)CC(Cc3ccccc3OC)C2=O)cc1 (configuration not stated) the results were LDHA inh -0.5, IDH1 R132H inh 0.6%, Akt phos inh inactive, MLL CXXC-DNA inh 2.0%, Menin MLL FP TR -13.9% and Menin-MLL FL inh 3.8.
`COc1ccc(NC2=NCC(=O)N2Cc2cccs2)cc1` gave LDHA inh 1.1, IDH1 R132H inh 6.4%, MLL CXXC-DNA inh -0.1%, Menin MLL FP TR 7.3% and Menin-MLL FL inh 4.2.
For Cc1cc(C)c(SCC(=O)NC(C)(C#N)C2CC2)c(C)c1 (configuration not stated) the results were LDHA inh 6.1.
`COc1ccc(S(=O)(=O)N2CCN(C(=O)NC3CCCCC3)CC2)cc1OC` gave LDHA inh -8.4, IDH1 R132H inh -5.5%, Akt phos inh -105.5%*, MLL CXXC-DNA inh -3.1%, Menin MLL FP TR -6.4% and Menin-MLL FL inh 4.2.
Screening COc1ccc(Cl)c2sc(NC(=O)c3ccc(S(=O)(=O)N4CCCC4)cc3)nc12 returned LDHA inh -2.4 and IDH1 R132H inh -1.3%.
For C(#Cc1ccccc1)C[N+]1(CC#Cc2ccccc2)CCOCC1 the results were LDHA inh 1.8.
Cc1ccc(CON=C2CCN(c3ncc(C(F)(F)F)cc3Cl)CC2)cc1 was read as LDHA inh -3.3, IDH1 R132H inh 6.9%, Akt phos inh -111.6%*, MLL CXXC-DNA inh 0.0%, Menin MLL FP TR -0.8% and Menin-MLL FL inh 1.7.
Screening OCC1OC(n2nnc3ccccc32)C(O)C(O)C1O (configuration not stated) returned LDHA inh 1.0, IDH1 R132H inh -6.0%, Akt phos inh -92.2%*, MLL CXXC-DNA inh -6.7%, Menin MLL FP TR 2.6% and Menin-MLL FL inh 3.6.
Screening COC(=O)Nc1nc(C)c(C(=O)N(C)C)s1 returned LDHA inh 0.5, IDH1 R132H inh 1.4%, Akt phos inh -126.5%*, MLL CXXC-DNA inh -1.1%, Menin MLL FP TR 0.3% and Menin-MLL FL inh 3.2.
CC(C)OC(=O)CSc1nnc(CNc2nc(-c3ccccc3)cs2)n1C was read as LDHA inh -2.1, IDH1 R132H inh -0.1%, Akt phos inh -103.2%*, MLL CXXC-DNA inh -6.5%, Menin MLL FP TR -0.5% and Menin-MLL FL inh 1.2.
COC(=O)Cc1cc(=O)n(-c2nc3ccccc3[nH]2)[nH]1 was read as LDHA inh -40.0*, IDH1 R132H inh -0.1%, Akt phos inh inactive, MLL CXXC-DNA inh -2.8%, Menin MLL FP TR 21.5% and Menin-MLL FL inh 6.6.
`O=C(COC(=O)c1ccccc1NCc1ccco1)Nc1ccc2c(c1)OCO2` gave LDHA inh -3.8, IDH1 R132H inh -6.2%, Akt phos inh inactive, MLL CXXC-DNA inh 0.1%, Menin MLL FP TR inconclusive and Menin-MLL FL inh 1.1.
Screening O=C(Oc1ccc(OC(=O)c2ccco2)c(S(=O)(=O)c2ccc(Br)cc2)c1)c1ccco1 returned LDHA inh -3.2, IDH1 R132H inh 3.7%, Akt phos inh inactive, MLL CXXC-DNA inh 117.9%, Menin MLL FP TR 10µM* and Menin-MLL FL inh -0.9.
COc1cc([C@@H]2c3cc4c(cc3[C@H](O)C3COC(=O)[C@@H]32)OCO4)cc(OC)c1OC (some centres not stated) was read as MLL CXXC-DNA inh -9.5%, Menin MLL FP TR 3.7% and Menin-MLL FL inh 0.6.
`COC(=O)N/N=C/c1c(C)c(C(=O)c2ccc(F)cc2)n2ccccc12` gave LDHA inh -5.2, IDH1 R132H inh 6.2%, Akt phos inh inactive, MLL CXXC-DNA inh 11.4%, Menin MLL FP TR 7.9% and Menin-MLL FL inh 5.3.
O=C(CCNC(=O)Cn1cnc2ccccc2c1=O)NCC1CCCO1 (configuration not stated) was read as LDHA inh -3.3, IDH1 R132H inh 0.9%, Akt phos inh inactive, MLL CXXC-DNA inh -5.0%, Menin MLL FP TR 6.6% and Menin-MLL FL inh 0.9.
CCOc1ccccc1N1CCN(c2nc3ccccc3nc2C(C#N)C(=O)OC)CC1 (configuration not stated) was read as LDHA inh 18.3, IDH1 R132H inh 0.4%, Akt phos inh inactive, MLL CXXC-DNA inh -4.5%, Menin MLL FP TR 1.4% and Menin-MLL FL inh 2.1.
Screening COc1ccc(-c2nnc(SCc3ccccn3)n2C)cc1 returned LDHA inh -1.0, IDH1 R132H inh 8.8%, Akt phos inh -107.0%*, MLL CXXC-DNA inh 11.9%, Menin MLL FP TR -2.2% and Menin-MLL FL inh 2.8.
CCOC(=O)N/N=C/c1ccccc1OCC(=O)O was read as LDHA inh 4.4.
For COc1ccc(Cl)cc1NC(=O)NC1CCCCC1 the results were LDHA inh -0.1, IDH1 R132H inh 5.1%, Akt phos inh -127.4%*, MLL CXXC-DNA inh 16.2%, Menin MLL FP TR inconclusive and Menin-MLL FL inh 2.2.
Screening CN(C)c1nc2ccccc2c(N)c1-c1ccccc1 returned LDHA inh -38.3*, IDH1 R132H inh 4.8%, MLL CXXC-DNA inh -3.8%, Menin MLL FP TR -27.1% and Menin-MLL FL inh 3.3.
For CCCC(=O)Nc1ccc(CNCc2ccc(C)cc2C)cc1 the results were LDHA inh 8.3.
For CCN(CC)c1ccc(N=C2C(=O)Nc3ccccc32)cc1 the results were LDHA inh 33.6, IDH1 R132H inh 18.2%, Akt phos inh inactive, MLL CXXC-DNA inh -1.7%, Menin MLL FP TR 22.4µM* and Menin-MLL FL inh 0.3.
Screening CCS(CC)=NS(=O)(=O)c1ccc(NC(C)=O)cc1 returned LDHA inh -5.0, IDH1 R132H inh -0.1%, Akt phos inh -117.8%*, MLL CXXC-DNA inh -1.6%, Menin MLL FP TR 21.6% and Menin-MLL FL inh 1.5.
Screening CCOc1ccc(C2C(C#N)=C(N)SC(N)=C2C#N)c(OCC)c1 returned LDHA inh 23.3, IDH1 R132H inh -0.6%, Akt phos inh -85.4%*, MLL CXXC-DNA inh -14.3%, Menin MLL FP TR inconclusive and Menin-MLL FL inh inconclusive.
CCCn1c(=O)c2ccc(C(=O)NCC(C)C)cc2n2c(SCc3ccc(F)cc3)nnc12 was read as LDHA inh -34.2*.
Screening Cc1ccc(Cl)cc1N1C(=O)N(CC(=O)N2CCCCCC2)c2ccccc2S1(=O)=O returned LDHA inh -1.7.

From PubChem
